PubChem BioAssay AID1851 (National Center for Advancing Translational Sciences (NCATS), 2009)
The campaign covered roughly 16,000 compounds. About 4,000 (25%) were called active. Another 26% or so got no clear call; they are omitted. Calls follow the shape of the dose curve; as a rule, active = well fitted curve in the direction sought with a large enough effect; inconclusive = small, poorly fitted or top-dose-only effect, or effect the other way; inactive = no such curve, though single readings can be large or run the other way. The list is a sample of the results.

Biological target: Cytochrome P450 2C9 (Homo sapiens) (UniProt P11712)
Experiment: Cytochrome panel assay with activity outcomes
Conditions: recombinant CYP, pro-luciferin dealkylation, luminescence, p450-cyp2c9; series mostly up to 57.1 µM; activity, negative = inhibition: at the top concentration
% is scaled to controls: 0 for no effect and ±100 for the full control effect.

Cytochrome P450 2C9 (Homo sapiens), sequence (P11712 whole entry, looked up): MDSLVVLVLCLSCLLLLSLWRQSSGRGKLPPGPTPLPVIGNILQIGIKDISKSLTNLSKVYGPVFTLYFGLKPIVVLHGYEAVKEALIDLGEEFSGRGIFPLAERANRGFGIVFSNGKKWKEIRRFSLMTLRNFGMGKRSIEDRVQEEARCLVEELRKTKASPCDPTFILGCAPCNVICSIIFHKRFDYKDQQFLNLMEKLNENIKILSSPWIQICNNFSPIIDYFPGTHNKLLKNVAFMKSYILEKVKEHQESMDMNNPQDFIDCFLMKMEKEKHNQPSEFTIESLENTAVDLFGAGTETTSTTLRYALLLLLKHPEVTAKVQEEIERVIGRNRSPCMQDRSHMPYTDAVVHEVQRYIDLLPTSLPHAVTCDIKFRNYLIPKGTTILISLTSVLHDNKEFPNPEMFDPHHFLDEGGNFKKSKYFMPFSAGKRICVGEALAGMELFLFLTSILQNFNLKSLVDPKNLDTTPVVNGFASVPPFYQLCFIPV

activity, negative = inhibition, inactive:
CC(C)CC(=O)N[C@H](C(=O)N[C@H](C(=O)N[C@@H](CC(C)C)[C@H](O)CC(=O)N[C@@H](C)C(=O)N[C@@H](CC(C)C)[C@H](O)CC(=O)O)C(C)C)C(C)C 0.404% [at 25.6 µM]
CC(=O)OC[C@@H]1O[C@@H](O/N=C2/C[C@@H](O)[C@@H](O)[C@@H]3[C@@H]4C(=O)N(c5cccc(Oc6ccccc6)c5)C(=O)[C@H]4CC[C@@H]23)[C@H](OC(C)=O)[C@H](OC(C)=O)[C@@H]1OC(C)=O 20.1% [at 11.4 µM]
CCOC(=O)[C@]1(CC(=O)O)CCCC1=O -6.54% [at 11.4 µM]
O=C(O)[C@@H]1[C@H](C(=O)O)[C@H]2C(=O)C=C[C@H]1N2Cc1ccccc1 4.11% [at 11.4 µM]
CCN(CC)CCOC(=O)c1c(C)n(C)c2ccc(OC)cc12 5.37%
C[N+]1(C)CCO[C@](O)(c2ccccc2)C1 3.31% [at 11.4 µM]
COc1ccc(-c2cc(CNC(C)=O)on2)cc1 -18.3%
Cc1ccc(CS(=O)(=O)CCC(=O)NCc2ccccn2)cc1 -25.1%
CN(C)CCNC(=S)Nc1cccc(Cl)c1 -8.2%
O=C(NNC(=O)c1ccncc1)c1ccncc1 0.511% [at 11.4 µM]
Cn1c(=O)c2c3c(sc2n2cnnc12)CCC3 -24.7%
COc1ccc(OC)c(NC(=O)[C@H]2CC=CC[C@H]2C(=O)O)c1 -19.2%
Cn1c(=O)c(-c2ccc(Cl)cc2)nc2cnc(Oc3cccc(Cl)c3)nc21 18.4%
CCOC(=O)C(NC(C)=O)C(OC(C)=O)c1cccc(N(CCO)CCO)c1 (configuration not stated) -15.8%
N[C@@H](Cn1cc(F)c(=O)[nH]c1=O)C(=O)O 8.3%
O=C(c1csnn1)N1CCC2(CC1)CN(c1cccc(-c3ccccc3)c1)C2 3.02%
O=C(CCS(=O)(=O)c1cccc2nsnc12)NC1CCCCC1 18.2%
CCNc1ncc2nc(-c3ccc(F)cc3)c(=O)n(CCOC)c2n1 -4.26%

AC50, active:
Cc1ccc(-n2c(O)c(/C=N/n3cnnc3)c3ccccc3c2=O)cc1 0.794 µM
Cc1cc([N+](=O)[O-])ccc1NCc1ccccc1 3.55 µM
C=CCn1c(SCC)nc2sc3c(c2c1=O)CCc1ccccc1-3 10 µM
O=C(CNC1CCCCCC1)Nc1ccccc1N1CCCCC1 28.2 µM
Cc1cccc(NC(=S)N(CCc2nc3cc(C)c(C)cc3[nH]2)Cc2cccnc2)c1 7.94 µM
COC(=O)[C@@]1(Cc2ccc(F)cc2)[C@H]2c3cc(C(=O)N(C)C)n(Cc4ccc(Cl)c(C(F)(F)F)c4)c3C[C@H]2CN1C(=O)c1ccccc1 3.98 µM
Cc1c(Cl)c([N+](=O)[O-])nn1Cc1ccc(C(=O)N/N=C\c2cc(Cl)ccc2O)o1 3.98 µM
O=c1c(CCc2ccccc2)nc2cnc(Oc3cccc(Cl)c3)nc2n1C[C@H]1CCCO1 6.31 µM
COC(=O)c1ccc(NC(=O)c2ccccc2NS(=O)(=O)c2ccccc2)cc1 0.2 µM
